Reference: PubChem BioAssay (EPA / NIEHS)
Records with an inconclusive call do not appear. Calls of active or inactive are those of the source. How the source made its calls, unless noted: active means hit-call score of the fitted dose curve at least 0.9, where 1 is the maximum; inactive means score below 0.9.

What was measured:
[1] = ATG_TCF_b_cat_CIS: Attagene CIS-FACTORIAL HepG2 Assay for human T-Cell-Factor with beta-catenin (TCF/b-cat) (AID 2282965); settings: HepG2 TCF/beta-catenin cis-reporter transcription, actives raise or lower the signal
Method in brief: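 HepG2 cells transiently transfected with multiple cis-promoter-regulated reporter transcription units, so endogenous transcription factor activity is measured. Reporter mRNA read 24 hours after dosing by RT-PCR, fluorescent labelling and capillary electrophoresis; bidirectional fitting against DMSO.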

[2] = ATG_TAL_CIS: Attagene CIS-FACTORIAL HepG2 Assay for human TAL Basal Promoter (AID 2282966); settings: HepG2 Attagene cis-factorial TAL promoter reporter; actives raise or lower the signal;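 further: background control endpoint measuring basal TAL promoter reporter mRNA not a specific factor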
Method in brief: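 HepG2 cells transiently transfected with multiplexed cis-promoter reporter units, dosed 24 h. Reporter mRNA quantified by RT-PCR, 6-FAM labelling, HpaI digestion and capillary electrophoresis; TAL basal promoter serves as background control, fitted bidirectionally versus DMSO.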

[3] = ATG_TGFb_CIS: Attagene CIS-FACTORIAL HepG2 Assay for human Transforming Growth Factor (TGF) (AID 2282967); settings: HepG2 Attagene CIS TGFb reporter, mRNA transcription; actives raise or lower the signal
Method in brief: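 Endogenous TGFB1-linked transcription factor activity read as reporter mRNA via RT-PCR and capillary electrophoresis, 24 h after dosing transiently transfected HepG2 cells. Gain or loss of signal fitted relative to DMSO.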

[4] = ATG_VDRE_CIS: Attagene CIS-FACTORIAL HepG2 Assay for human Vitamin D Receptor Element (VDRE) (AID 2282968); settings: HepG2 VDRE cis-reporter transcription, actives raise or lower the signal
Method in brief: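 HepG2 cells transiently transfected with cis-element reporter units, dosed 24 h; reporter mRNA measured by RT-PCR, 6-FAM labeling, HpaI digestion and capillary electrophoresis. Activity fitted bidirectionally against DMSO baseline.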

[5] = molecular target: Steroid hormone receptor ERR1 (Homo sapiens) (UniProt P11474); test: ATG_ERRa_TRANS: Attagene TRANS-FACTORIAL HepG2 Assay for human Estrogen-Related Receptor alpha (ERRa) (AID 2282971; active means hit-call score of the fitted dose curve at least 0.9, where 1 is the maximum); settings: HepG2 Attagene TRANS reporter, ERRa transactivation
Method in brief: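 HepG2 cells transiently transfected with GAL4-UAS reporter units and chimeric NR-Gal4 constructs; after 24 hour compound incubation, reporter mRNA quantified by RT-PCR, fluorescent labelling and capillary electrophoresis, gain of signal versus DMSO.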

[6] = molecular target: X-box-binding protein 1 (Homo sapiens) (UniProt P17861); test: ATG_Xbp1_CIS: Attagene CIS-FACTORIAL HepG2 Assay for human X-box Binding Protein 1 (XBP1) (AID 2282972); settings: HepG2 XBP1 cis-element reporter, Attagene multiplex; actives raise or lower the signal
Method in brief: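 After a 24-hour chemical exposure of HepG2 cells carrying cis-regulated reporters, reporter mRNA levels are assessed. Quantification uses RT-PCR, 6-FAM labelling and capillary electrophoresis. Gain- or loss-of-signal is fitted against DMSO.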

[7] = ATG_M_19_TRANS: Attagene TRANS-FACTORIAL HepG2 Assay for M19 Transcription Factor (Internal Marker) (AID 2282974; active means hit-call score of the fitted dose curve at least 0.9, where 1 is the maximum); settings: HepG2 Attagene TRANS-FACTORIAL M19 internal marker reporter
Method in brief: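 Background-control readout: after 24 h chemical exposure of transfected HepG2 carrying GAL4-driven reporter units, RNA was reverse-transcribed, amplified, fluorescently labeled and sized by capillary electrophoresis; gain-of-signal fit against DMSO.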

[8] = ATG_GAL4_TRANS: Attagene TRANS-FACTORIAL HepG2 Assay for GAL4 (Internal Marker) (AID 2282976; active means hit-call score of the fitted dose curve at least 0.9, where 1 is the maximum); settings: HepG2 Attagene TRANS GAL4 internal marker reporter
Method in brief: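 Background-control readout: GAL4-UAS reporter transcript in transiently transfected HepG2 cells after 24 h compound exposure. Measured by RT-PCR, 6-FAM primer extension, HpaI digest and capillary electrophoresis; gain-of-signal fit versus DMSO.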

[9] = molecular target: Estrogen receptor (Homo sapiens) (UniProt P03372); test: ATG_ERa_TRANS: Attagene TRANS-FACTORIAL HepG2 Assay for human Estrogen Receptor alpha (ERa) (AID 2282970; active means hit-call score of the fitted dose curve at least 0.9, where 1 is the maximum); settings: HepG2 Attagene TRANS ERa GAL4 reporter, mRNA
Method in brief: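 HepG2 cells transiently transfected with multiplexed GAL4-UAS reporter units read out chimeric NR-Gal4 activity. After 24 h compound exposure, reporter mRNA was quantified by RT-PCR, 6-FAM labeling, HpaI digestion and capillary electrophoresis, relative to DMSO.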

[10] = molecular target: Nuclear receptor subfamily 1 group I member 3 (Homo sapiens) (UniProt Q14994); test: ATG_CAR_TRANS: Attagene TRANS-FACTORIAL HepG2 Assay for human Constitutive Androstane Receptor (CAR) (AID 2282969; active means hit-call score of the fitted dose curve at least 0.9, where 1 is the maximum;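 further: activators raise reporter mRNA above DMSO so AC50 marks induction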); settings: HepG2 Attagene TRANS-FACTORIAL CAR reporter
Method in brief: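 HepG2 cells transiently transfected with multiplexed GAL4-UAS reporter units expressing chimeric NR-Gal4 proteins; compound exposure 24 h. Reporter mRNA measured by RT-PCR, 6-FAM labelling, HpaI digestion and capillary electrophoresis; gain-of-signal fitted against DMSO baseline.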

Measured: AC50

Chain of Steroid hormone receptor ERR1 (Homo sapiens) (P11474 whole entry, looked up, the tested form may be a part): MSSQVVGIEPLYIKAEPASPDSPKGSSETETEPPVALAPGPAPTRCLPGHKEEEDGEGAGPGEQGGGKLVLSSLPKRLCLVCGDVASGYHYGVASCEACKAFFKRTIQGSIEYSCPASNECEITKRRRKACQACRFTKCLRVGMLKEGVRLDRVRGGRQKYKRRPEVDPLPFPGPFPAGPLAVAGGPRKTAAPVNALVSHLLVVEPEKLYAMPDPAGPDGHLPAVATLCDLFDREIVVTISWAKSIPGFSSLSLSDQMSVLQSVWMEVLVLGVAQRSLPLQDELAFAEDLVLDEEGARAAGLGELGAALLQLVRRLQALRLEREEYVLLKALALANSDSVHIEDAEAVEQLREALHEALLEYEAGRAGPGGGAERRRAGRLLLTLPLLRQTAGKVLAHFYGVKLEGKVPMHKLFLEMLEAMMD
Chain of Estrogen receptor (Homo sapiens) (P03372 whole entry, looked up, the tested form may be a part): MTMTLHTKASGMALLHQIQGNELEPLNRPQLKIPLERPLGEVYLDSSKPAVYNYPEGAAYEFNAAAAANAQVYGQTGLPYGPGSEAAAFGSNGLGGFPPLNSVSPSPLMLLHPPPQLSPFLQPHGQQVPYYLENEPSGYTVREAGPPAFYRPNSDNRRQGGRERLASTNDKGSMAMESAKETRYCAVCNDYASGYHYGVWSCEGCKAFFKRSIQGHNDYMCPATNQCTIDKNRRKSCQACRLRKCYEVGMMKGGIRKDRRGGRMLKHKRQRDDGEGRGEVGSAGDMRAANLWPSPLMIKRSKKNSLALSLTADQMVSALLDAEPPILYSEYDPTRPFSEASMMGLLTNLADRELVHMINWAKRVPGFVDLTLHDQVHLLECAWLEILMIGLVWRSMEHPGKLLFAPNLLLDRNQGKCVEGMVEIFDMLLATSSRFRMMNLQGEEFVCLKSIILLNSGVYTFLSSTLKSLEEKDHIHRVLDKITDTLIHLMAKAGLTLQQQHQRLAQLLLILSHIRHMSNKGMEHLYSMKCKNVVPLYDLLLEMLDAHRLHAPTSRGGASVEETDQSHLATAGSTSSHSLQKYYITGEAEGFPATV
Chain of Nuclear receptor subfamily 1 group I member 3 (Homo sapiens) (Q14994 whole entry, looked up, the tested form may be a part): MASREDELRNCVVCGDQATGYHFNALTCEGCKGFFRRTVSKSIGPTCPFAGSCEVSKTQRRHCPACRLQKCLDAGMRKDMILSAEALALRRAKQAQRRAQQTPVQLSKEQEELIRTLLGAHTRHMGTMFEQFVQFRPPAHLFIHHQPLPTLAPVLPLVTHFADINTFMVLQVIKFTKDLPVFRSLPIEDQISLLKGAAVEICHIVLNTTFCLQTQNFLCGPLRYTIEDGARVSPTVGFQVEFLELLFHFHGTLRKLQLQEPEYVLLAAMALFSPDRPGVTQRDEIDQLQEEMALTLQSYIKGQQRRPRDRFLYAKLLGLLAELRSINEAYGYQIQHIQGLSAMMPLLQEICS
Chain of X-box-binding protein 1 (Homo sapiens) (P17861 whole entry, looked up): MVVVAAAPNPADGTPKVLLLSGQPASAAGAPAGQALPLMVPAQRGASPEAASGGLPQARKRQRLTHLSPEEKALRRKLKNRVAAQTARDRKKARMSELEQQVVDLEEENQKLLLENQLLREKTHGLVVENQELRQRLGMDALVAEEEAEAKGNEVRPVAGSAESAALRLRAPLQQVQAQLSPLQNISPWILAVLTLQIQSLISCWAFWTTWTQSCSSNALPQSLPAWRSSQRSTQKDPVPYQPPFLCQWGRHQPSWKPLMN

CCOC(=O)C(=O)OCC
inactive: [1] | [2] | [3] | [4] | [5] | [6] | [7] | [8]

CC(CO)(CO)[N+](=O)[O-]
inactive: [1] | [2] | [3] | [4] | [9] | [6] | [7] | [8]

C=CC(=O)OCC(CO)(COC(=O)C=C)COC(=O)C=C
inactive: [2] | [5] | [6] | [8]
active: [1] 5.46 µM | [3] 54.2 µM | [4] 0.708 µM

C=C(C)C(=O)OCCN(C)C
inactive: [1] | [2] | [3] | [4] | [9] | [7] | [8]

C=CCOC(=O)/C=C\C(=O)OCC=C
active: [1] 15.1 µM | [4] 27 µM
inactive: [2] | [3] | [9] | [7]

CC(=O)OC/C=C(C)/C=C/C=C(C)/C=C/C1=C(C)CCCC1(C)C
inactive: [2] | [9] | [7] | [8]
active: [1] 100 µM | [3] 1.23 µM | [4] 0.946 µM

CCCCCCCCCCCCOCCOS(=O)(=O)O
inactive: [1] | [2] | [3] | [4] | [5] | [6]

CC1=CC(O)CC(C)(C)C1 (stereo not given)
inactive: [1] | [2] | [3] | [4] | [5] | [6] | [7] | [8]

CCCCOC(=O)C(C)OC(=O)CCC (stereo not given)
inactive: [1] | [2] | [3] | [4] | [5] | [6] | [8]

CCCCCCCCCCCCCCCCCC(=O)OCCCCCCCCCCCCCC(C)C
inactive: [1] | [2] | [3] | [4] | [9] | [6] | [8]

CCCc1ccc(N)cc1
inactive: [1] | [2] | [3] | [4] | [9] | [6] | [7] | [8]

c1ccc2scnc2c1
inactive: [1] | [2] | [3] | [4] | [9] | [8]

CCCCCCOc1ccc(O)cc1
inactive: [2] | [3] | [7]
active: [1] 20.5 µM | [4] 33.4 µM | [9] 2.85 µM

CC1COC(=O)O1 (stereo not given)
active: [6] 0.0103 µM
inactive: [1] | [2] | [3] | [4] | [5] | [8]

CC1=CC[C@@H]2C[C@H]1C2(C)C
inactive: [1] | [2] | [3] | [4] | [6]

Nc1ccc(O)c(N)c1
inactive: [1] | [2] | [3] | [4] | [5] | [7] | [8]

N#CCCNCCC#N
inactive: [1] | [2] | [3] | [4] | [9] | [6] | [8]

OCC=Cc1ccccc1
inactive: [1] | [2] | [3] | [4] | [6] | [7]

O=S1(=O)CC=CC1
inactive: [1] | [2] | [3] | [4] | [6] | [7] | [8]

NC(=O)NC(N)=O
inactive: [1] | [2] | [3] | [10] | [9] | [6] | [8]

COC(=O)c1ccc(C(=O)OC)cc1
inactive: [1] | [2] | [3] | [4] | [6] | [7] | [8]

CCCOC(=O)CC
inactive: [1] | [2] | [3] | [4] | [6] | [7] | [8]

CC1(C)CC(=O)CC(C)(C)N1
inactive: [1] | [2] | [3] | [4] | [6] | [8]

OCCCO
inactive: [1] | [2] | [3] | [4] | [6] | [8]

C=CCOCC(O)CO (stereo not given)
inactive: [1] | [2] | [3] | [4] | [6] | [8]

NC(N)=S
inactive: [1] | [2] | [3] | [4] | [6] | [8]

CCCCCCC(C)O (stereo not given)
inactive: [1] | [2] | [3] | [4] | [6] | [7] | [8]

O=[N+]([O-])c1cc(N(CCO)CCO)ccc1NCCO
inactive: [1] | [2] | [3] | [4] | [6] | [7]

O=S(=O)(O)CCCN1CCOCC1
inactive: [1] | [2] | [3] | [4] | [6] | [8]

CCCC[N+](C)(CCCC)CCCC
inactive: [1] | [2] | [3] | [4] | [6] | [7] | [8]

CC(=O)CC(C)(C)C1CCCCC1
inactive: [1] | [2] | [3] | [10] | [9] | [5] | [6] | [7] | [8]

C=C(C)C(N)=O
inactive: [1] | [2] | [3] | [4] | [6] | [8]

CC(C)Cc1ccc(C(C)C(=O)O)cc1 (stereo not given)
inactive: [1] | [2] | [3] | [10] | [5] | [7] | [8]
active: [9] 36.4 µM

OCCN1CCOCC1
inactive: [1] | [2] | [3] | [10] | [6] | [8]
active: [9] 67.5 µM

CC(C)CCCC(C)(C)O
inactive: [1] | [2] | [3] | [4] | [6] | [7] | [8]

CCOc1ccc(NC(C)=O)cc1
inactive: [1] | [2] | [3] | [4] | [6] | [7] | [8]

CCCCCCCCOS(=O)(=O)O
inactive: [1] | [2] | [3] | [10] | [5] | [6] | [8]
active: [9] 100 µM

Nc1cc([N+](=O)[O-])ccc1C(=O)O
inactive: [1] | [2] | [3] | [4] | [6] | [7]

CCOC(=O)CC(C)C
inactive: [1] | [2] | [3] | [4] | [6] | [7] | [8]

CCCCCCCCOC(=O)c1ccc(O)cc1
inactive: [1] | [2] | [3] | [10] | [7] | [8]
active: [9] 5.53 µM

Cc1ccncc1
inactive: [1] | [2] | [3] | [4] | [7] | [8]

CCC(=O)OCC=Cc1ccccc1
inactive: [1] | [2] | [3] | [4] | [6] | [8]

CNC(=C[N+](=O)[O-])NCCSCc1ccc(CN(C)C)o1
inactive: [1] | [2] | [3] | [4] | [6] | [7] | [8]

CCCCCC(=O)O[C@]1(C(C)=O)CC[C@H]2[C@@H]3CCC4=CC(=O)CC[C@]4(C)[C@H]3CC[C@@]21C
active: [2] 13.4 µM | [4] 61.2 µM
inactive: [1] | [3] | [6] | [7] | [8]

CCCO
inactive: [1] | [2] | [3] | [4] | [7] | [8]

NS(=O)(=O)c1cc(C(=O)O)c(NCc2ccco2)cc1Cl
inactive: [1] | [2] | [3] | [4] | [6] | [8]

CCCCCC1CCC(=O)O1 (stereo not given)
inactive: [1] | [2] | [3] | [4] | [6] | [7] | [8]

CCC(C)(C)c1cc(O)c(C(C)(C)CC)cc1O
inactive: [2]
active: [1] 27.4 µM | [3] 146 µM | [4] 19.8 µM | [6] 5.91 µM

CCCCCCCCOC(C)=O
inactive: [1] | [2] | [3] | [4] | [6] | [7]

C[N+](C)(C)CCO
inactive: [1] | [2] | [3] | [4] | [6] | [7]

ClCCOCCOCCCl
inactive: [1] | [2] | [3] | [4] | [6] | [8]

CC(C)OB(OC(C)C)OC(C)C
inactive: [1] | [2] | [3] | [4] | [7] | [8]

CC(C)C(=O)c1ccccc1
inactive: [1] | [2] | [3] | [5] | [6] | [7] | [8]
active: [9] 0.604 µM

CC1=CC(C)C(C=O)C(C)C1 (stereo not given) (tested in a mixture with another compound)
active: [4] 28.8 µM
inactive: [2] | [3] | [10] | [9] | [6]

CCOC(=O)CC1(C)OCC(C)O1 (stereo not given)
inactive: [1] | [2] | [3] | [9] | [6] | [8]

[Cu+]
inactive: [1] | [2] | [3] | [9] | [6] | [7]

C=C(C)CCCC(C)CCO (stereo not given)
inactive: [1] | [2] | [3] | [9] | [6] | [7] | [8]
